± gives the standard deviation of the averaged measurements. Whole data set: some 33,000 sequences, median “E-score (rank enrichment, -0.5 to 0.5)” near -0.0075, cut for the highest 2% near 0.23. The sample as a whole holds a higher share of the highest values than the screen did.
Each sequence was assayed on WT Max(13-93) synthetic (M65Nle) (assay: PBM 8-mer E-score (E-score (rank enrichment, -0.5 to 0.5)); higher = stronger preferential binding).
Protocol: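 Protein binding microarray (universal PBM chip covering all 10-mers in fixed probe flanks) with chemically synthesized human Max(13-93) bHLH-LZ analogs (not full-length Max) bearing noncanonical residues (hArg, Tha, Aib, Nle at 65) and aromatic Cys staples. Read-out per 8-mer (and its reverse complement): E-score (rank-based enrichment, -0.5 to 0.5) and Z-score of median probe intensity.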

Sequence	PBM 8-mer E-score
CACTATAA	-0.0318 ± 0.027
CCAATTCG	0.00099 ± 0.067
ACATAAAG	0.197 ± 0.04
CATATTAC	0.156 ± 0.05
AAAGGATC	-0.108 ± 0.042
ATATATGA	0.0913 ± 0.21
AAATGTGG	0.245 ± 0.048
ACAATACC	0.249 ± 0.069
CATCGAGA	-0.0265 ± 0.036
TACACATA	0.213 ± 0.083
CATGCAAC	0.287 ± 0.054
ACATGCGC	0.0958 ± 0.095
AGAAGCAT	0.135 ± 0.018
CTAATCCC	0.144 ± 0.024
GGGGACAC	-0.27 ± 0.018
AATTAAAG	0.184 ± 0.068
AATCACGT	0.399 ± 0.04
AAAGATAA	0.234 ± 0.029
ACTGTGTG	0.0422 ± 0.088
GCAGAAGC	-0.118 ± 0.075
GAAAAATA	0.198 ± 0.08
GTTCGGGA	-0.13 ± 0.11

Sequence	PBM 8-mer E-score
ATAGAGTC	-0.13 ± 0.093
CATATACA	0.271 ± 0.067
CTTGCTCC	-0.0612 ± 0.0067
CTGAAGGA	-0.0478 ± 0.038
CAGCATGC	0.237 ± 0.04
GAATGTTA	0.158 ± 0.079
CATCCAAG	-0.0693 ± 0.012
ACAACACG	0.261 ± 0.034
CAGGCGAC	-0.124 ± 0.082
CACACGTG	0.4756 ± 0.0046
CACGAGGA	0.217 ± 0.02
AAGGAGCC	-0.118 ± 0.072
CACGCGCA	0.149 ± 0.079
CTGTCTGA	0.00168 ± 0.0099
CCGTGACC	-0.23 ± 0.064
CATGTAAA	0.203 ± 0.052
AGCGGAAA	-0.00668 ± 0.13
GGGCATGA	-0.0171 ± 0.012
ACAAAACG	0.152 ± 0.068
ACATGATC	0.241 ± 0.024
CGCACAGA	-0.00527 ± 0.17
TCGGACCA	-0.114 ± 0.059

Sequence	PBM 8-mer E-score
CAAAAATA	0.185 ± 0.02
CACACGAA	0.272 ± 0.054
CGGGAAAC	-0.106 ± 0.079
ATTTGAAA	0.124 ± 0.0068
CCGCAATC	-0.0997 ± 0.03
GGCGTGCA	0.0504 ± 0.037
CTTTTGTA	0.125 ± 0.051
AAGAAATG	0.101 ± 0.04
CACGTGAA	0.388 ± 0.053
ATTTTATG	0.19 ± 0.12
AATATATA	0.175 ± 0.01
GTCGTCCA	-0.159 ± 0.064
GAATAAAA	0.184 ± 0.097
AAGGCGAT	0.0502 ± 0.11
CAAGACAA	0.123 ± 0.084
ACGTGCAT	0.378 ± 0.013
CGTGGAAA	0.267 ± 0.071
ATATTAAC	0.218 ± 0.013
ACAATGAC	0.0383 ± 0.055
GACGACAA	0.0432 ± 0.014
AAAACACA	0.128 ± 0.02
CCAAACAG	-0.0488 ± 0.037

Sequence	PBM 8-mer E-score
AAGGTCGG	-0.014 ± 0.081
ACAGTCCG	-0.0248 ± 0.0053
ACCATTCG	-0.0773 ± 0.11
GTATTCAC	0.0929 ± 0.016
GTATATAA	0.102 ± 0.091
ACGCATGC	0.281 ± 0.04
TGATCGAA	0.0153 ± 0.063
ATCGTCTC	-0.00218 ± 0.023
ACTCGTTA	-0.0291 ± 0.015
CGGGTACG	-0.133 ± 0.043
TATTACAA	0.181 ± 0.024
AATGACTG	0.102 ± 0.018
CTCCTGTC	-0.0511 ± 0.018
TCGCTGCA	-0.149 ± 0.09
ATCCGAAA	-0.03 ± 0.061
CAATCACG	0.274 ± 0.05
AAAATCAG	0.104 ± 0.15
ACGTTTAG	0.0123 ± 0.031
GTATCGAA	-0.0312 ± 0.052
CTAATCAG	0.027 ± 0.0044

— the supplement of paper PMC12636033
